PubChem BioAssay (EPA / NIEHS)
Activity calls are given as the source filed them. Rule for the calls: active = hit-call score of the fitted dose curve at least 0.9, where 1 is the maximum; inactive = score below 0.9.

What was measured:
Details in all cases: mRNA level, 48 h; actives raise or lower the signal
CYP3A5 (gene 1577) = assay: LTEA_HepaRG_CYP3A5: Life Technologies and Expression Analysis (LTEA) Assay for CYP3A5 using HepaRG (AID 2283493)
Procedure, shortened: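 mRNA levels were quantified by qRT-PCR on Fluidigm arrays and normalized to three housekeeping genes. Differentiated HepaRG cells received 48 h exposure (top 100 uM, half-log steps, 0.5% DMSO vehicle, duplicate); bidirectional fitting versus DMSO.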

[1] = read-out: Fatty Acid-Binding Protein 1 (FABP1), FABP1 (gene 2168); assay: LTEA_HepaRG_FABP1: Life Technologies and Expression Analysis (LTEA) Assay for Fatty Acid-Binding Protein 1 (FABP1) using HepaRG (AID 2283494)
Procedure, shortened: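 Values reflect bidirectional concentration-response fitting of FABP1 mRNA change against 0.5% DMSO controls. Human HepaRG cultures received eight half-log doses (top 100 uM) for 48 h; expression quantified by TaqMan qRT-PCR with housekeeping-gene normalization.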

[2] = read-out: Cytochrome P450 4A22 (Homo sapiens) (UniProt Q5TCH4); assay: LTEA_HepaRG_CYP4A22: Life Technologies and Expression Analysis (LTEA) Assay for Cytochrome P450 4A22 (CYP4A22) using HepaRG (AID 2283495)
Procedure, shortened: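 qRT-PCR of CYP4A22 mRNA (Fluidigm TaqMan, normalized to three housekeeping genes) after 48 h chemical exposure of HepaRG cells; 8-point half-log series, top 100 uM, 0.5% DMSO vehicle. Bidirectional curve fitting vs DMSO baseline.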

[3] = read-out: Cytochrome P450 7A1 (Homo sapiens) (UniProt P22680); assay: LTEA_HepaRG_CYP7A1: Life Technologies and Expression Analysis (LTEA) Assay for Cytochrome P450 7A1 (CYP7A1) using HepaRG (AID 2283496)
Procedure, shortened: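 HepaRG, 48 h exposure, 8-pt half-log series from 100 uM, 0.5% DMSO vehicle, duplicates. Readout: TaqMan qRT-PCR mRNA vs three housekeeping genes; bidirectional curve fit against DMSO baseline.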

[4] = read-out: Glutathione S-Transferase (GSTA2), GSTA2 (gene 2939); assay: LTEA_HepaRG_GSTA2: Life Technologies and Expression Analysis (LTEA) Assay for Glutathione S-Transferase (GSTA2) using HepaRG (AID 2283497)
Procedure, shortened: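 Oxidative-stress marker GSTA2 is quantified by TaqMan qRT-PCR in HepaRG cultures treated 48 h across an eight-point range to 100 uM. Expression is normalized to endogenous controls and compared with 0.5% DMSO vehicle.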

[5] = read-out: Glutamate-cysteine ligase catalytic (GCLC), GCLC (gene 2729); assay: LTEA_HepaRG_GCLC: Life Technologies and Expression Analysis (LTEA) Assay for Glutamate-cysteine ligase catalytic (GCLC) using HepaRG (AID 2283498)
Procedure, shortened: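 Oxidative-stress marker GCLC is measured as mRNA change in human HepaRG liver cells after 48 h chemical treatment in 0.5% DMSO, eight concentrations from 100 uM. Activity is fitted bidirectionally against vehicle.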

[6] = read-out: growth arrest and DNA damage 45 (GADD45G), GADD45G (gene 10912); assay: LTEA_HepaRG_GADD45G: Life Technologies and Expression Analysis (LTEA) Assay for growth arrest and DNA damage 45 (GADD45G) using HepaRG (AID 2283499)
Procedure, shortened: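 Differentiated human HepaRG cells in serum-free induction medium were exposed for 48 h to 8 half-log concentrations up to 100 uM in 0.5% DMSO, in duplicate. GADD45G mRNA was measured by TaqMan qRT-PCR, normalised to ACTB, GAPDH and POLR2A, and fitted bidirectionally against DMSO.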

[7] = read-out: Glutathione S-transferase M3 (GSTM3), GSTM3 (gene 2947); assay: LTEA_HepaRG_GSTM3: Life Technologies and Expression Analysis (LTEA) Assay for Glutathione S-transferase M3 (GSTM3) using HepaRG (AID 2283501)
Procedure, shortened: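 Differentiated HepaRG cells in serum-free induction medium were exposed in duplicate for 48 h to 8 half-log concentrations up to 100 uM in 0.5% DMSO. GSTM3 mRNA was measured by TaqMan qRT-PCR, normalized to ACTB/GAPDH/POLR2A, and fitted bidirectionally versus DMSO.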

[8] = read-out: Heat shock 70 kDa protein 1 (HSPA1A), gene 3303; assay: LTEA_HepaRG_HSPA1A: Life Technologies and Expression Analysis (LTEA) Assay for Heat shock 70 kDa protein 1 (HSPA1A) using HepaRG (AID 2283502)
Procedure, shortened: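 HSPA1A expression measured by qRT-PCR with ACTB/GAPDH/POLR2A normalization; curves fitted in both directions relative to DMSO vehicle. Exposure: 48 h in HepaRG cells, duplicate 8-point half-log series from 100 uM, 0.5% DMSO, serum-free induction medium.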

[9] = read-out: Hypoxia-inducible factor 1-alpha (Homo sapiens) (UniProt Q16665); assay: LTEA_HepaRG_HIF1A: Life Technologies and Expression Analysis (LTEA) Assay for Hypoxia-inducible factor 1 (HIF1A) Trancription factor using HepaRG (AID 2283503)
Procedure, shortened: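 HIF1A transcript level read by qRT-PCR (ACTB, GAPDH, POLR2A normalization) after 48 h chemical exposure of HepaRG cultures. Eight half-log concentrations, top 100 uM, 0.5% DMSO vehicle, duplicates; bidirectional curve fit against DMSO baseline.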

[10] = read-out: 3-Hydroxy-3-Methylglutaryl-CoA Synthase 2 (HMGCS2), HMGCS2 (gene 3158); assay: LTEA_HepaRG_HMGCS2: Life Technologies and Expression Analysis (LTEA) Assay for 3-Hydroxy-3-Methylglutaryl-CoA Synthase 2 (HMGCS2) using HepaRG (AID 2283504)
Procedure, shortened: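 Differentiated human HepaRG cells were exposed in duplicate for 48 h in serum-free induction medium to eight concentrations (top 100 uM, half-log steps, 0.5% DMSO). HMGCS2 mRNA was quantified by TaqMan qRT-PCR, normalised to ACTB, GAPDH and POLR2A, then fitted bidirectionally against DMSO.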

HGF (gene 3082) = assay: LTEA_HepaRG_HGF: Life Technologies and Expression Analysis (LTEA) Assay for Hepatocyte Growth Facto (HGF) using HepaRG (AID 2283505)
Procedure, shortened: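 Differentiated human HepaRG cells in serum-free induction medium were exposed in duplicate for 48 h to eight concentrations (top 100 uM, half-log steps, 0.5% DMSO). HGF mRNA was quantified by qRT-PCR, normalized to ACTB, GAPDH and POLR2A.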

[11] = read-out: Insulin Like Growth Factor 1 (IGF1), IGF1 (gene 3479); assay: LTEA_HepaRG_IGF1: Life Technologies and Expression Analysis (LTEA) Assay for Insulin Like Growth Factor 1 (IGF1) using HepaRG (AID 2283506)
Procedure, shortened: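 Expression measured by TaqMan qRT-PCR on a Fluidigm array, with three housekeeping genes for normalisation, after 48 h treatment of HepaRG cells. Top concentration 100 uM with half-log steps, 0.5% DMSO vehicle, bidirectional fit.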

[12] = read-out: Intercellular Adhesion Molecule 1 (ICAM1), ICAM1 (gene 3383); assay: LTEA_HepaRG_ICAM1: Life Technologies and Expression Analysis (LTEA) Assay for Intercellular Adhesion Molecule 1 (ICAM1) using HepaRG (AID 2283507)
Procedure, shortened: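 Differentiated HepaRG cells in serum-free induction medium were exposed in duplicate for 48 h to eight half-log concentrations up to 100 uM in 0.5% DMSO. Transcript levels were measured by qRT-PCR normalized to ACTB, GAPDH and POLR2A; bidirectional fits relative to DMSO.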

[13] = read-out: Insulin-like growth factor-binding protein 1 (IGFBP1), IGFBP1 (gene 3484); assay: LTEA_HepaRG_IGFBP1: Life Technologies and Expression Analysis (LTEA) Assay for Insulin-like growth factor-binding protein 1 (IGFBP1) using HepaRG (AID 2283508)
Procedure, shortened: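 Differentiated human HepaRG cells in serum-free induction medium were exposed in duplicate for 48 h to eight concentrations, top 100 uM with half-log dilutions, in 0.5% DMSO. Transcript levels came from qRT-PCR normalised to ACTB, GAPDH and POLR2A, fitted bidirectionally against DMSO.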

[14] = read-out: Interleukin 6 (IL6), IL6 (gene 3569); assay: LTEA_HepaRG_IL6: Life Technologies and Expression Analysis (LTEA) Assay for Interleukin 6 (IL6) using HepaRG (AID 2283509)
Procedure, shortened: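 Changes in IL6 mRNA, up or down relative to 0.5% DMSO controls, were derived from concentration-response curves in human HepaRG cells treated for 48 h at up to 100 uM, with ACTB, GAPDH and POLR2A as normalizers.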

[15] = read-out: Interleukin 6 Receptor (IL6R), IL6R (gene 3570); assay: LTEA_HepaRG_IL6R: Life Technologies and Expression Analysis (LTEA) Assay for Interleukin 6 Receptor (IL6R) using HepaRG (AID 2283510);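 for AC50: TaqMan qRT-PCR signal normalized to ACTB GAPDH and POLR2A housekeeping genes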
Procedure, shortened: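 IL6R transcript level by qRT-PCR after 48 h chemical exposure (8-point, half-log, max 100 uM, 0.5% DMSO vehicle) of HepaRG cells in serum-free induction medium. Normalized to three housekeeping genes; curves fitted in both directions relative to DMSO.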

[16] = read-out: Potassium channel subfamily K member 1 (KCNK1), KCNK1 (gene 3775); assay: LTEA_HepaRG_KCNK1: Life Technologies and Expression Analysis (LTEA) Assay for Potassium channel subfamily K member 1 (KCNK1) using HepaRG (AID 2283511)
Procedure, shortened: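 Human HepaRG cultures receive test chemicals for 48 h in 0.5% DMSO, top concentration 100 uM with half-log dilutions. Induction or suppression of KCNK1 mRNA relative to DMSO is derived by bidirectional fitting of qRT-PCR data.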

[17] = read-out: Keratin 19 (KRT19), KRT19 (gene 3880); assay: LTEA_HepaRG_KRT19: Life Technologies and Expression Analysis (LTEA) Assay for Keratin 19 (KRT19) using HepaRG (AID 2283512)
Procedure, shortened: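 Differentiated human HepaRG cells, plated 48 h, were exposed in duplicate for 48 h in serum-free induction medium to eight half-log concentrations up to 100 uM in 0.5% DMSO. KRT19 mRNA was quantified by qRT-PCR, normalized to ACTB, GAPDH and POLR2A, and fitted bidirectionally versus DMSO.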

[18] = read-out: JUN Transcription Factor, JUN (gene 3725); assay: LTEA_HepaRG_JUN: Life Technologies and Expression Analysis (LTEA) Assay for JUN Transcription Factor using HepaRG (AID 2283513)
Procedure, shortened: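 mRNA measured by TaqMan qRT-PCR after 48 h chemical exposure of HepaRG cultures; normalization to three housekeeping genes. Duplicate eight-point half-log curves from 100 uM in 0.5% DMSO; gain or loss fitted against DMSO baseline.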

Measured: AC50

Sequence of Hypoxia-inducible factor 1-alpha (Homo sapiens) (Q16665 whole entry, looked up): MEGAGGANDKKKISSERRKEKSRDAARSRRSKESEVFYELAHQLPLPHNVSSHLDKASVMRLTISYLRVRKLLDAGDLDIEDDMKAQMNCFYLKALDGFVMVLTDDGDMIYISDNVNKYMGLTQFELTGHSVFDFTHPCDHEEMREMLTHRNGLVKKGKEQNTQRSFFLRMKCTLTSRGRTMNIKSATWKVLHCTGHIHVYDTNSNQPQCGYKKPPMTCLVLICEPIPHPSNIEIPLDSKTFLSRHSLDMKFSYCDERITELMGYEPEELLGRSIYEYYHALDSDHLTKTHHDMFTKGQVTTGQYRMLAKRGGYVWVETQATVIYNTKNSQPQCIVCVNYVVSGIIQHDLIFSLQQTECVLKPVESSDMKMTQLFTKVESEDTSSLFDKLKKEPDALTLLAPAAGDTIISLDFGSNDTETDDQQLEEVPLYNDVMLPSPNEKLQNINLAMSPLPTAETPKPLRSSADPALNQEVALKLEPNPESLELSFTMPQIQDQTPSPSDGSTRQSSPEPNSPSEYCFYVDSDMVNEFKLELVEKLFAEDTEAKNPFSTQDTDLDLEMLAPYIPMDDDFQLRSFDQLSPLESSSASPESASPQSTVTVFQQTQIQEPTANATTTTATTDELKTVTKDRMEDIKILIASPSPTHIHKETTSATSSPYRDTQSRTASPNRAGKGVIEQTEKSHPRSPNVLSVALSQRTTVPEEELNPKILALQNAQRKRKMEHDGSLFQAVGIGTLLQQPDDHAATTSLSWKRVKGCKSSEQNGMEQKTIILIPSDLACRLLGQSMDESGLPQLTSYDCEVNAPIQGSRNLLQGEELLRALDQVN

CCOP(=S)(OCC)SCSP(=S)(OCC)OCC
active: CYP3A5 (gene 1577) 0.236 µM | [1] 12.1 µM | [2] 0.0742 µM | [3] 9.92 µM | [5] 0.0663 µM | [6] 1.49 µM | [10] 9.92 µM | [11] 0.0903 µM | [15] 0.064 µM
inactive: all other assays above

C=CC(=O)OCCCCCC(C)C
inactive: all assays above

CC(C)(C)c1cc(O)ccc1O
not listed: [9] | [16]
inactive: all other assays above

O=C(Nc1ccc2[nH]ccc2c1)c1cc2cc(F)ccc2n1Cc1cccc(F)c1
active: CYP3A5 (gene 1577) 92.9 µM | [1] 23.9 µM | [2] 22.3 µM | [3] 30.7 µM | [4] 31.2 µM | [5] 23.6 µM | [8] 90.7 µM | [9] 84.5 µM | [10] 30.2 µM | [11] 33.1 µM | [12] 12.6 µM | [13] 27.2 µM | [14] 50 µM | [15] 89.5 µM | [17] 50 µM | [18] 50 µM
inactive: [6] | [7] | HGF (gene 3082) | [16]
